Measured values published in article PMC5540273 (PLoS ONE, 2017).
Read-outs that look alike come from different tables or passages of the source.

Legend:
[1] = test system: CDC2L2; conditions: concentration: 1 μM, replicates: in singlicate; n = 1
[2] = test system: T1, CDC2L5; conditions: n = 1
T1 construct: gene CDK13

[3] = test system: T2, CDK11; conditions: concentration: 1 μM, replicates: in singlicate; n = 1
T2 construct: gene CDK19

[4] = test system: CDK2; conditions: concentration: 1 μM, replicates: in singlicate; n = 1
[5] = test system: CDK3; conditions: concentration: 1 μM, replicates: in singlicate; n = 1
[6] = test system: CDK4-cyclinD1; conditions: n = 1
[7] = test system: CDK4-cyclinD3; conditions: n = 1
[8] = test system: CDK4; conditions: n = 1
[9] = test system: CDK5; conditions: concentration: 1 μM, replicates: in singlicate; n = 1
[10] = test system: CDK7; conditions: concentration: 1 μM, replicates: in singlicate; n = 1
[11] = concentration: 1 μM, replicates: in singlicate
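Also: KINOMEscan kinase panel screen.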

Compound | %Inh [1] | %Inh [2, 11] | %Inh [3] | %Inh [4] | %Inh [5] | %Inh [6, 11] | %Inh [7, 11] | %Inh [8, 11] | %Inh [9] | %Inh [10] | %Inh ([2]; 1 µM) | %Inh ([6]; 1 µM) | %Inh ([7]; 1 µM) | %Inh ([8]; 1 µM)
Cl.Cl.NC(CNC(=O)c1cc(Br)c(-c2ccnc3[nH]ccc23)s1)c1ccccc1 (centres unmarked) [GSK1322949] | 9% | 0% | 42% | 0% | 25% | 17% | 0% | 23% | 0% | 47% |  |  |  | 
Nc1ncc(-c2cn[nH]c2)c2scc(-c3ccc4c(c3)CCN4C(=O)Cc3ccccc3)c12 [GSK2593067] | 0% | 0% | 23% | 0% | 2% | 0% | 0% | 0% | 0% | 0% |  |  |  | 
Cc1cccc(Nc2nc(N[C@H]3CCCC[C@H]3N)ncc2C(N)=O)c1.Cl [GSK986310] | 11% | 0% | 24% | 0% | 24% | 0% | 1% | 0% | 5% | 48% |  |  |  | 
COC(=O)Nc1nc2ccc(Oc3ccc(CC(=O)Nc4cc(C(F)(F)F)ccc4F)cc3)cc2[nH]1 [GW680903] | 8% | 0% | 0% | 0% | 11% | 27% | 4% | 10% | 0% | 0% |  |  |  | 
Fc1cc(Cl)ccc1Nc1ccnc2cc(-c3ccc(CN4CCOCC4)o3)ccc12 [GW560109] | 0% | 0% | 0% | 0% | 18% | 0% | 0% | 0% | 0% | 0% |  |  |  | 
O=C(Nc1n[nH]c2cc(-c3cccs3)ccc12)C1CC1 [SB-731284] | 0% | 85% | 0% | 65% | 16% | 0% | 18% | 8% | 0% | 48% |  |  |  | 
CC(C)(C)c1ccc(C(=O)Nc2cn3cc(-n4ccnc4)ccc3n2)cc1 | 1% | 7% | 1% | 12% | 0% | 0% | 0% | 0% | 8% | 4% |  |  |  | 
O=C1NC(=O)C(c2ccccc2Cl)=C1Nc1cccc(Cl)c1 [SB-342409] | 13% | 0% | 0% | 1% | 14% | 7% | 33% | 0% | 0% | 42% |  |  |  | 
COc1cc(Nc2ccnc3cc(-c4ccncc4)ccc23)cc(OC)c1OC.Cl [GW494610] | 0% | 0% | 2% | 1% | 1% | 39% | 0% | 27% | 0% | 0% |  |  |  | 
CC(=O)Nc1cn2nc(Oc3cccc(NC(=O)c4cccc(C(F)(F)F)c4)c3)ccc2n1 | 14% | 0% | 29% | 2% | 24% | 0% | 0% | 0% | 0% | 0% |  |  |  | 
COc1cccc(-c2nc(-c3ccccc3)[nH]c2-c2ccncc2)c1 [SB-610250] | 0% | 0% | 22% | 2% | 24% | 0% | 7% | 0% | 0% | 0% |  |  |  | 
CCOc1nccc(-c2c(-c3ccc(F)cc3)ncn2C2CCNCC2)n1 [SB-249175] | 13% | 34% | 12% | 5% | 0% | 33% | 10% | 26% | 12% | 24% |  |  |  | 
COc1ccc(C2=C(Nc3cccc(O)c3)C(=O)NC2=O)cc1 [SB-390766] | 0% | 0% | 93.8% | 98.3% | 42% | 20% | 9% | 35% | 0% | 0% |  |  |  | 
CCn1cnc2c(NCc3ccccc3)ncnc21 [SKF-96418] | 0% | 10% | 0% | 0% | 0% | 0% | 0% | 8% | 0% | 0% |  |  |  | 
CCNC(=O)/C=C/c1n[nH]c2cc(Sc3ccccc3C(=O)NC)ccc12 | 0% | 9% | 10% | 0% | 39% | 0% | 0% | 1% | 41% | 23% |  |  |  | 
Cc1ccc(NC(=O)c2ccc(Cl)c(Cl)c2)cc1-c1ccc(C(=O)Nc2ccncc2)cc1 [GSK1398460] | 14% | 0% | 13% | 0% | 5% | 0% | 0% | 0% | 0% | 0% |  |  |  | 
CCNc1nccc(-c2c(-c3ccc(F)cc3)ncn2C2CCN(C)CC2)n1 | 16% | 0% | 19% | 0% | 0% | 0% | 0% | 0% | 0% | 0% |  |  |  | 
CN(C)c1ncnc2nc[nH]c12 [SKF-31736] | 0% | 11% | 0% | 0% | 17% | 0% | 0% | 25% | 0% | 0% |  |  |  | 
Nc1cccc(-c2ccc3c(N)n[nH]c3c2)c1 [GSK2193613] | 16% | 0% | 8% | 1% | 0% | 13% | 0% | 0% | 0% | 15% |  |  |  | 

Compound | %Inh [1] | %Inh [2, 11] | %Inh [3] | %Inh [4] | %Inh [5] | %Inh [6, 11] | %Inh [7, 11] | %Inh [8, 11] | %Inh [9] | %Inh [10] | %Inh ([2]; 1 µM) | %Inh ([6]; 1 µM) | %Inh ([7]; 1 µM) | %Inh ([8]; 1 µM)
COc1cc(Nc2nccc(N3CCC(NC(=O)Nc4ccc5c(c4)OCO5)C3)n2)cc(OC)c1OC (centres unmarked) [GSK1379766] | 18% | 0% | 2% | 0% | 2% | 0% | 14% | 0% | 0% | 0% |  |  |  | 
CN(C)CCNS(=O)(=O)c1ccc(-c2ccnc3[nH]ccc23)cc1 [GSK977620] | 0% | 0% | 5% | 0% | 0% | 0% | 0% | 11% | 0% | 45% |  |  |  | 
COc1ccc(C)c(Nc2ccnc(Nc3ccc(-c4cnc[nH]4)cc3)n2)c1.Cl [GW784041] | 16% | 0% | 2% | 0% | 3% | 0% | 0% | 0% | 0% | 0% |  |  |  | 
Cc1ccc(-c2ccc3occ(-c4ccc(S(C)=O)cc4)c3c2)nn1 (centres unmarked) | 0% | 24% | 29% | 36% | 4% | 0% | 0% | 0% | 0% | 0% |  |  |  | 
Cc1ccc(NC(=O)c2cccc(N3CCCCC3)c2)cc1-c1ccc(C(=O)NCC2CC2)cc1 [GSK1917008] | 8% | 0% | 8% | 2% | 8% | 0% | 1% | 0% | 2% | 0% |  |  |  | 
Cc1ccc(C)c(NC(=O)Nc2ccc(C)c(-c3ccc(C(=O)Nc4ccncc4)cc3)c2)c1 [GSK1398473] | 5% | 0% | 74% | 0% | 0% | 0% | 2% | 0% | 2% | 0% |  |  |  | 
CN(c1ccc2c(c1)nc(NCc1ccccc1)n2C)c1ccnc(Nc2ccc(CS(C)(=O)=O)cc2)n1.Cl [GW811603] | 80% | 49% | 24% | 0% | 0% | 35% | 0% | 34% | 0% | 20% |  |  |  | 
CN(c1ccc(F)c(NC(=O)c2cccc(OC(C)(C)C#N)c2Cl)c1)c1ccc2nc(NC(=O)C3CC3)sc2n1 | 0% | 0% | 0% | 0% | 1% | 4% | 7% | 12% | 0% | 24% |  |  |  | 
COC(=O)Nc1nc2cc(Oc3ccc(NC(=O)Nc4cccc(SC)c4)cc3)ccc2[nH]1.Cl [GW697999] | 1% | 0% | 8% | 0% | 8% | 34% | 0% | 49% | 0% | 54% |  |  |  | 
CN1CCN(Cc2ccc(NC(=O)Nc3ccc(N(C)c4ccnc(Nc5ccc(CS(C)(=O)=O)cc5)n4)cc3)cc2)CC1.Cl [GW827654] | 38% | 99.8% | 60% | 16% | 0% | 50% | 97.8% | 65% | 58% | 53% |  |  |  | 
Cc1ccc(O)cc1Nc1ccnc2cc(-c3ccc(CN4CCCCC4)o3)ccc12 [GW557777] | 4% | 0% | 7% | 0% | 8% | 0% | 7% | 0% | 0% | 0% |  |  |  | 
Cc1cc(-c2ccnc(Nc3cccc(C#N)c3)n2)cc(C)c1O [GSK1440913] | 51% | 0% | 0% | 68% | 30% | 42% | 22% | 0% | 18% | 61% |  |  |  | 
CSc1ccc(NC2=C(c3ccc(Cl)cc3)C(=O)NC2=O)cc1 [SB-317658] | 2% | 0% | 0% | 6% | 18% | 0% | 0% | 12% | 28% | 36% |  |  |  | 
Cc1cc(-c2c(-c3ccc(F)cc3)ncn2CCCN2CCOCC2)nc(N)n1 [SB-222517] | 8% | 0% | 22% | 0% | 18% | 0% | 0% | 24% | 14% | 11% |  |  |  | 
Cn1cc(-c2ccc3c(c2)CCN3C(=O)Cc2cc(F)cc(F)c2F)c2c(N)ncnc21 [GSK2634140] | 19% | 0% | 86% | 8% | 45% | 0% | 0% | 26% | 0% | 0% |  |  |  | 
Cc1nn2c(=O)cc(N3CCO[C@H](C)C3)nc2n1Cc1cccc(Cl)c1Cl [GSK2373693] | 4% | 0% | 3% | 54% | 76% | 53% | 2% | 13% | 0% | 0% |  |  |  | 
COc1cc(Nc2nccc(N3CCC(NS(=O)(=O)c4ccc(NC(C)=O)cc4)CC3)n2)cc(OC)c1OC [GSK1379825] | 0% | 0% | 0% | 0% | 7% | 16% | 0% | 0% | 0% | 0% |  |  |  | 
Cc1ccc(NC(=O)c2ccnc(N3CCCCC3)c2)cc1-c1ccc(C(=O)NCC2CC2)cc1 [GW775610] | 0% | 0% | 0% | 36% | 0% | 20% | 0% | 0% | 8% | 0% |  |  |  | 
Cn1cc(-c2cnc(N)c3c(-c4ccc5c(c4)CCN5C(=O)Cc4ccccc4)csc23)cn1 [GSK2593074] |  |  |  |  |  |  |  |  |  |  | 0% | 0% | 0% | 0%
